# Results filed as inconclusive are left out. Where a call stands in place of a potency, no number is given. The source made the active and inactive calls. Unless noted, calls come from the whole dose curve; as a rule, active = well fitted curve in the direction sought with a large enough effect; inconclusive = small, poorly fitted or top-dose-only effect, or another doubt; inactive = no such curve, though single readings can be large; an effect the other way counts as inactive or inconclusive.
# Experiments:
# [1] = qHTS Assay for Identification of Small Molecule Inducers of Hypoxia Response (AID 2120; active = well fitted curve in the direction sought with a large enough effect in the signal ratio, with a control signal flat, not every such curve was filed as active; the % refers to the signal ratio)
# How it was run: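 HRE-bla ME-180 cells in Opti-MEM with 0.5% dialyzed FBS, pre-plated 4-5 h, then compound titration for 17 h at 37 degrees Celsius. CCF4 loaded 2.5 h at room temperature; 460/530 nm ratio gave %Activity and AC50 for induction.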
# [2] = qHTS for differential inhibitors of proliferation of Plasmodium falciparum line Dd2 (AID 1882); conditions: Potency: Plasmodium falciparum Dd2 proliferation inhibition; note: nearly all actives have a fitted effect of over 65% in size; note: potency is the fitted concentration of half-maximal effect
# How it was run: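 Dd2-infected erythrocytes (0.3% parasitemia, 2.5% hematocrit final) incubated with compound 72 h at 37 C, 5% CO2; lysed with saponin/Triton buffer containing SYBR Green I, incubated overnight in the dark, then read by fluorescence (485/535 nm). Normalized to 0.29 uM artemisinin and DMSO.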
# [3] = qHTS for differential inhibitors of proliferation of Plasmodium falciparum line W2 (AID 1883); conditions: Potency: Plasmodium falciparum W2 proliferation inhibition;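 note: potency is the fitted concentration of half-maximal effect; parasites grown with compound for 72 h before lysis and staining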
# [4] = qHTS for differential inhibitors of proliferation of Plasmodium falciparum line HB3 (AID 1886); conditions: Potency: Plasmodium falciparum HB3 proliferation inhibition;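 note: potency is the fitted concentration of half-maximal effect; parasites grown with compound for 72 h before SYBR Green readout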
# [5] = molecular target: ATP-dependent DNA helicase Q1 (Homo sapiens) (UniProt P46063); assay: qHTS Validation Assay for Inhibitors of RecQ-Like Dna Helicase 1 (RECQ1) (AID 2353)
# ATP-dependent DNA helicase Q1 (Homo sapiens), sequence (P46063 whole entry, looked up): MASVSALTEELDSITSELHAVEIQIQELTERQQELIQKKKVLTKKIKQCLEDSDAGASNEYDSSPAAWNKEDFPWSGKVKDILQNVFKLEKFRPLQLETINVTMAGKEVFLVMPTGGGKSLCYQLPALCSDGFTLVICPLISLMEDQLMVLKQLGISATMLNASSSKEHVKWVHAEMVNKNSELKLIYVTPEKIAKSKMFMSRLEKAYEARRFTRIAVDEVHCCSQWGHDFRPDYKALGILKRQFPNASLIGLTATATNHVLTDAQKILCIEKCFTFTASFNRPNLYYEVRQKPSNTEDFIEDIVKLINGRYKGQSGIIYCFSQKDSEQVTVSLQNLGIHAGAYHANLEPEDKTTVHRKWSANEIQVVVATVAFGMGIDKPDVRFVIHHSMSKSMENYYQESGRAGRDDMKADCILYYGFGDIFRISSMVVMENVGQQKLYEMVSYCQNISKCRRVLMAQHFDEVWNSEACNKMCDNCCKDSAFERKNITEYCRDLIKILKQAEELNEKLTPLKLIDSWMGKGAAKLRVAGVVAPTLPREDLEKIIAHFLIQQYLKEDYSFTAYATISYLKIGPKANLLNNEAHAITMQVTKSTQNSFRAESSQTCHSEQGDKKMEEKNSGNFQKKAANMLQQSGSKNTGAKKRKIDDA
# How it was run: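 50 nM RECQ1T1 preincubated 15 min with compound in Tris pH 8.0 buffer with MgCl2, DTT, Tween-20 and 2.5 ug/ml poly(dI-dC); started with 200 nM TAMRA/BHQ-2 forked duplex and 2 mM ATP. Unwinding read as fluorescence (525/598 nm), two reads 2 h apart.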
# [6] = molecular target: RecQ-like DNA helicase BLM (Homo sapiens) (UniProt P54132); assay: qHTS Validation Assay for Inhibitors of Bloom's syndrome helicase (BLM) (AID 2364)
# RecQ-like DNA helicase BLM (Homo sapiens), sequence (P54132 whole entry, looked up): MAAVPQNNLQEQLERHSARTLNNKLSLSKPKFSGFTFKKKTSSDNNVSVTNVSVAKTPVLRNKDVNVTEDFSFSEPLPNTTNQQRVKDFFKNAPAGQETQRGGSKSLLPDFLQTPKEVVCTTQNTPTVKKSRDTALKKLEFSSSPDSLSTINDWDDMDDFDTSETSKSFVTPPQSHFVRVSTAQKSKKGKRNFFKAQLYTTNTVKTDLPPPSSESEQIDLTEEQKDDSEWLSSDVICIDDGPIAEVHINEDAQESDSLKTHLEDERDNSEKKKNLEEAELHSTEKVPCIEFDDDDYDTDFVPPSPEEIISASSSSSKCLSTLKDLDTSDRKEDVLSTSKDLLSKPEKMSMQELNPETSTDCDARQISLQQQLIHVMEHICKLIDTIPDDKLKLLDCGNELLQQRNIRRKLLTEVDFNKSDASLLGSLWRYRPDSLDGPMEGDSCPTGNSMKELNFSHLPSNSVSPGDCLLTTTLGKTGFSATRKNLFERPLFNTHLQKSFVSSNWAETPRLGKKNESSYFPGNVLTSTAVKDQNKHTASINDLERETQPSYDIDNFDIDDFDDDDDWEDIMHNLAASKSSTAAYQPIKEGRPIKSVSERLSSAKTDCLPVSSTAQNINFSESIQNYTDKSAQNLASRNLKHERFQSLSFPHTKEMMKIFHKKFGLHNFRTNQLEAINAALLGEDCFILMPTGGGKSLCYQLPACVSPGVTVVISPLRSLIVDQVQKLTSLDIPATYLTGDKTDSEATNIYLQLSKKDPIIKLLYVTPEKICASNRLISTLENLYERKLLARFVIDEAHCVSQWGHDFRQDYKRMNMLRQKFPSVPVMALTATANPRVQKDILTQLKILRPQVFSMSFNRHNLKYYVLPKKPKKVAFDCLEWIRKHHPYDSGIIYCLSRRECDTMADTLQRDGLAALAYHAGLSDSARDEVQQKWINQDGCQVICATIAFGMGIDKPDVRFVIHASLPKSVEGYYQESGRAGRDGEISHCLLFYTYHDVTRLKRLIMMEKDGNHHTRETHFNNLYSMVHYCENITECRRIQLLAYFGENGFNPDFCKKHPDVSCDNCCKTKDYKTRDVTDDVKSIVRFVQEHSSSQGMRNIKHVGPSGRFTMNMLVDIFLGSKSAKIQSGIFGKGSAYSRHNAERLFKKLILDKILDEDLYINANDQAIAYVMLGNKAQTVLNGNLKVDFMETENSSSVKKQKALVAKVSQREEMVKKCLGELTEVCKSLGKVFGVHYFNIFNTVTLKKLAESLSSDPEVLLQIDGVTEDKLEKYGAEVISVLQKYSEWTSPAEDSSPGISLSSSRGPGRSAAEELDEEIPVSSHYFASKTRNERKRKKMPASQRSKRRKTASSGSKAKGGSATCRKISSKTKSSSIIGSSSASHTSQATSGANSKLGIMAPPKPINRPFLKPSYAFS
# How it was run: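 BLM 50 nM in 25 mM Tris-HCl pH 8.0, 5 mM NaCl, 2 mM MgCl2, 1 mM DTT, 0.01% Tween-20, 2.5 ug/ml poly(dI-dC); 15 min cpd preinc, RT. Start: 200 nM forked DNA + 2 mM ATP (final). TAMRA read, 2 reads 2 h apart.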
# [7] = Cytometric Cell-Based qHTS for Inhibitors of the mTORC1 Signaling Pathway in MEF (Tsc2-/-, p53-/-) Cells (AID 2660); note: potency is the fitted concentration of half-maximal effect
# How it was run: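 Tsc2-/-, p53-/- MEFs (empty vector) exposed to compound 24 h at 37 C, fixed, stained with Alexa-488 anti-phospho-rpS6 Ser235/236 and propidium iodide. Acumen laser scanning; phospho-S6/PI ratio thresholded against 7.5 nM rapamycin, reported as % positive cells.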
# [8] = High Content Imaging Cell-Based qHTS for Inhibitors of the mTORC1 Signaling Pathway in MEF (Tsc2-/-, p53-/-) Cells (AID 2666);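 note: percent of cells scored positive for phospho-rpS6 Ser235/236 immunostaining by imaging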
# How it was run: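 Read-out: % positive cells per well, with thresholds from highest- and lowest-signal wells, based on phospho-rpS6 (Ser235/236) intensity normalized to Hoechst nuclear stain. Cells: Tsc2-/-, p53-/- MEFs carrying empty vector; compound 24 hrs, 37 degree Celsius.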
# [9] = High Content Imaging Cell-Based qHTS for Inhibitors of the mTORC1 Signaling Pathway in MEF Cells (AID 2667);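 note: Tsc2-/- p53-/- MEFs stably re-expressing wild-type Tsc2 exposed 24 h; series mostly up to about 38 µM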
# How it was run: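 MEF (Tsc2-/-, p53-/-, WT Tsc2 re-expressed); cpd 24 h, 37 °C; PFA fix; Alexa-488 anti-p-rpS6 Ser235/236, PI, Hoechst; IN Cell imaging; Hoechst/Alexa-488 intensity ratio; % active cells, thresholds set from rapamycin and DMSO wells.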
# [10] = Cytometry Cell-Based qHTS for Inhibitors of the mTORC1 Signaling Pathway in MEF cells (AID 2668);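 note: Tsc2-/- p53-/- mouse embryonic fibroblasts stably re-expressing wild-type Tsc2; percent cells positive for phospho-rpS6 Ser235/236 relative to propidium iodide stain; series mostly up to about 38 µM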
# How it was run: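 Pathway inhibition in WT Tsc2-rescued Tsc2-/-, p53-/- MEFs is measured as the Alexa-488 phospho-rpS6 to propidium iodide intensity ratio after 24 hrs of compound at 37 degree Celsius. PI-stained cell number gives viability.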
# [11] = Validation screen for inhibitors of Lassa infection (AID 463096; calls by dose curve)
# [12] = Validation screen for small molecules that induce DNA re-replication in MCF 10A normal breast cells (AID 463097); note: nearly all actives have a fitted effect of over 60% in size
# How it was run: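 DNA re-replication was detected as a rise in nuclei with elevated Hoechst fluorescence after a 48 hr compound exposure of MCF 10A cells at 37 C.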
# [13] = molecular target: Ubiquitin carboxyl-terminal hydrolase 2 (Homo sapiens) (UniProt O75604); assay: qHTS Validation Assay for Inhibitors of Ubiquitin-specific Protease USP2a Using CHOP2 as the Reporter (AID 463106)
# Ubiquitin carboxyl-terminal hydrolase 2 (Homo sapiens), sequence (O75604 whole entry, looked up): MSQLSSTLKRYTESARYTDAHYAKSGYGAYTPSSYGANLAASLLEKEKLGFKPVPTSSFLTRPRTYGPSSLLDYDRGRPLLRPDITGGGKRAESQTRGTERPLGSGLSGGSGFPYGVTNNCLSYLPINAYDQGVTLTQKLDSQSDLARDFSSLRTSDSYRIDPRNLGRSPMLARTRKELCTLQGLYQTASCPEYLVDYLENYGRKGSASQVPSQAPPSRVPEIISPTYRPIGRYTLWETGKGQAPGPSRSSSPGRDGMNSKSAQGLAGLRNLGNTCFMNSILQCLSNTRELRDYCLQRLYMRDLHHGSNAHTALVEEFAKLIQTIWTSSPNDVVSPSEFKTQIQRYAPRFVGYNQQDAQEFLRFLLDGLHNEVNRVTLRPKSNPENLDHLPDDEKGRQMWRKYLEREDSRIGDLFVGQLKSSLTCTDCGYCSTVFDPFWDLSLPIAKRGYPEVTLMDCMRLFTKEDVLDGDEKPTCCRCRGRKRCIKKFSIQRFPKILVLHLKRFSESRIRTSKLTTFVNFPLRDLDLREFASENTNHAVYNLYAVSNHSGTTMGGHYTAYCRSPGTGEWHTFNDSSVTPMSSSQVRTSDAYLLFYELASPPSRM
# How it was run: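 USP2 core (10nM final) was preincubated with compound for 30min at RT in 20mM Tris-HCl pH 8.0, 2mM CaCl2, 2mM beta-mercaptoethanol, 0.05% CHAPS. Ub-CHOP2 and reporter substrate (25nM each) were added, and fluorescence (Ex 485/Em 531nm) was read after 60min.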
# [14] = molecular target: Tumor susceptibility gene 101 protein (Homo sapiens) (UniProt Q99816); assay: qHTS Validation Assay for Iinhibitors of HIV-1 Budding by Blocking the Interaction of PTAP/TSG101 (AID 485342; calls by dose curve)
# Tumor susceptibility gene 101 protein (Homo sapiens), sequence (Q99816 whole entry, looked up, the tested form may be a part): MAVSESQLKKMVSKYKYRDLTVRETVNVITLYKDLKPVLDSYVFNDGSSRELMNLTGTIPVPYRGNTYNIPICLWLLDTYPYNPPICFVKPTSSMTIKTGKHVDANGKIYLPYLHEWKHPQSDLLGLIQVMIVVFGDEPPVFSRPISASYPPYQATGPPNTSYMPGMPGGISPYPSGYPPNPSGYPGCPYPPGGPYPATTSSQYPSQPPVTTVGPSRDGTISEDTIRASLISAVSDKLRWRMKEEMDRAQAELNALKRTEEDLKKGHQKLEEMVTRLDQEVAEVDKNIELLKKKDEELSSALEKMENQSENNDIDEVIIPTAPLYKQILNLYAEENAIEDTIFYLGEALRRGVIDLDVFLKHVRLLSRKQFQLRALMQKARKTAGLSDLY
# How it was run: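 Fluorescence anisotropy measured PTAP-Tsg101 interaction. Final concentrations were 10 uM protein domain and 50 nM labeled peptide, equilibrated 20 min at room temperature.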
# [15] = qHTS for differential inhibitors of proliferation of Plasmodium falciparum line D10 (AID 1877);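 note: parasites grown with compound for 72 h before DNA staining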
# [16] = molecular target: Ferritin light chain (Equus caballus) (UniProt P02791); assay: qHTS Validation Assay for Identification of Novel General Anesthetics (AID 2323); note: series mostly up to about 77 µM
# Ferritin light chain (Equus caballus), sequence (P02791 2-175 limits assumed): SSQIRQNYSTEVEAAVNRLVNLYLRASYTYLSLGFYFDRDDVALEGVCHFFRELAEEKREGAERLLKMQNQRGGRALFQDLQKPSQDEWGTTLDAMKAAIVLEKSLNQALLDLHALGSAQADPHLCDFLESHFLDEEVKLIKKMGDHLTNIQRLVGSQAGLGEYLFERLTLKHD
# How it was run: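 Apoferritin from horse spleen (10 uM) was mixed with 1-aminoanthracene at 50% saturation in PBS, then compounds were added. After 10 min at room temperature, fluorescence was read (ex 380 nm, em 535 nm) and normalized to free-probe and complex controls.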
# [17] = qHTS Validation Assay to Find Inhibitors of Chronic Active B-Cell Receptor Signaling (AID 485345; active = well fitted curve in the direction sought with a large enough effect in the main read-out, with a control signal flat, not every such curve was filed as active)
# How it was run: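 TMD8 ABC-DLBCL cells with dox-inducible green luciferase–IκBα fusion and red native luciferase; compounds 46 uM–3 nM, 4 h at 37C with doxycycline in 0.5% FBS IMDM. Green/red ratio normalized to basal and 10 uM MG-132.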
# [18] = qHTS for differential inhibitors of proliferation of Plasmodium falciparum line 3D7 (AID 1876); note: potency is the fitted concentration of half-maximal effect
# [19] = molecular target: DNA polymerase III PolC-type (Bacillus subtilis (strain 168)) (UniProt P13267); assay: qHTS Validation Assay for the Inhibitors of DNA Replication in Gram-Positive Bacteria (AID 485295);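 note: reconstituted holoenzyme with PolC plus beta clamp SSB and primase; PicoGreen fluorescence of double-stranded DNA made on primed circular M13 template; series mostly up to about 57 µM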
# DNA polymerase III PolC-type (Bacillus subtilis (strain 168)), sequence (P13267 whole entry, looked up): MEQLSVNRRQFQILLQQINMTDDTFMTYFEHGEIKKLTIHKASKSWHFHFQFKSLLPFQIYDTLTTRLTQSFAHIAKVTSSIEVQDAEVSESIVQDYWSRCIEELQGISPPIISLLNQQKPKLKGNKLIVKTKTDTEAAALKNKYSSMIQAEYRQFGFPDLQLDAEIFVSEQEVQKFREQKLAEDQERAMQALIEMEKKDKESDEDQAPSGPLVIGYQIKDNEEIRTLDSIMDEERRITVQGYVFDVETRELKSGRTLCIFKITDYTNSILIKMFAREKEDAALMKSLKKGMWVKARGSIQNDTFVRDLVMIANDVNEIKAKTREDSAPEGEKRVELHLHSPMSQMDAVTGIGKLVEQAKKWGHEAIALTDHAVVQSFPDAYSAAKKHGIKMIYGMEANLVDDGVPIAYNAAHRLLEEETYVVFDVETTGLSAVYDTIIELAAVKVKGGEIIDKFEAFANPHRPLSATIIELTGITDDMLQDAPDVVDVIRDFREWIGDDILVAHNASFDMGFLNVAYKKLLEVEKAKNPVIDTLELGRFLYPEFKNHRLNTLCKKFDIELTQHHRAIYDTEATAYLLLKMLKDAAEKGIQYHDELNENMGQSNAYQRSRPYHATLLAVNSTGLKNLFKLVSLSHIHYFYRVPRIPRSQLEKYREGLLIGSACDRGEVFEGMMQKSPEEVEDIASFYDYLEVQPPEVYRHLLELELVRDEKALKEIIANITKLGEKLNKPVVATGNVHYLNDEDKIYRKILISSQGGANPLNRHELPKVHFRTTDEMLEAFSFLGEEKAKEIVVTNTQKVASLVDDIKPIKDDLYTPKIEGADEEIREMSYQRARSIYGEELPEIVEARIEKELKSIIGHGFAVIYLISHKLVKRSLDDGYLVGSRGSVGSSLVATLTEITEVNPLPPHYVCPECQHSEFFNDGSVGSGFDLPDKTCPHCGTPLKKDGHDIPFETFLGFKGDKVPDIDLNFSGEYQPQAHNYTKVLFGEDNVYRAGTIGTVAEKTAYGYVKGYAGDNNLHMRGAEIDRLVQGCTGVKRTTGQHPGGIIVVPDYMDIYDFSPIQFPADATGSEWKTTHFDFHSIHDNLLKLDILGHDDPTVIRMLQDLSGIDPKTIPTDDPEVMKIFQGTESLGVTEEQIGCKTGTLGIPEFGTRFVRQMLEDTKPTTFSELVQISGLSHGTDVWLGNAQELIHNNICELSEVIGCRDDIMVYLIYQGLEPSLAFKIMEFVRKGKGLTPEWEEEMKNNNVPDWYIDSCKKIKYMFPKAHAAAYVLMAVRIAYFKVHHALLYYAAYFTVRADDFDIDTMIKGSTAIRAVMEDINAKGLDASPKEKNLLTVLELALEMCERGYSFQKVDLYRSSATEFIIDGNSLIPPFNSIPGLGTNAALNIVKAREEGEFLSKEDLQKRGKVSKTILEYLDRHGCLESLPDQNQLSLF
# How it was run: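 Primed replication of single-stranded M13Gori by a four-protein B. subtilis holoenzyme is measured at room temperature. Double-stranded product is quantified by PicoGreen fluorescence after an EDTA stop; inhibition is scaled between DMSO and EDTA controls.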
# [20] = qHTS Assay for Modulators of Human Peripheral Myelin Protein 22 (PMP22) Expression/Activity (AID 1967; active = well fitted curve in the direction sought with a large enough effect in the signal ratio; the % refers to the signal ratio)
# How it was run: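 Quantitative HTS in a mouse Schwann cell line expressing dual click beetle luciferases: Pmp22 promoter (green) and control EF-alpha promoter (red). After 24h treatment, corrected green/red signal ratio gave %Activity relative to untreated cells.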
smiles,measurement,setting,value
Cc1cc(O)ccc1Cl,outcome,[1],inactive
O=[N+]([O-])c1c(Cl)c(Cl)cc(Cl)c1Cl,outcome,[1],inactive
Cc1nccc2c1[nH]c1ccccc12,Potency,[2],inactive
same,Potency,[3],10 µM (active)
same,Potency,[4],11.2 µM (active)
same,outcome,[5],inactive
same,Potency,[6],inactive
same,Potency,[7],inactive
same,Potency,[8],inactive
same,Potency,[9],inactive
same,Potency,[10],inactive
same,Potency,[11],inactive
same,Potency,[12],inactive
same,Potency,[13],inactive
same,outcome,[14],inactive
CN(C)NC(=O)CCC(=O)O,outcome,[1],inactive
NCCc1c[nH]c2ccccc12,Potency,[15],inactive
same,Potency,[2],inactive
same,outcome,[16],inactive
same,outcome,[5],inactive
same,Potency,[6],inactive
same,Potency,[7],inactive
same,Potency,[8],inactive
same,Potency,[9],inactive
same,Potency,[10],inactive
same,Potency,[11],inactive
same,Potency,[12],inactive
same,Potency,[13],inactive
same,outcome,[14],inactive
same,outcome,[17],inactive
CN[C@@H]1C[C@@H](c2ccc(Cl)c(Cl)c2)c2ccccc21,Potency,[18],12.6 µM (active)
same,Potency,[2],12.6 µM (active)
same,outcome,[5],inactive
same,Potency,[6],inactive
same,Potency,[7],18.5 µM (active)
same,Potency,[13],inactive
same,outcome,[14],inactive
O=C(O)C(Cl)Cl,outcome,[1],inactive
Nc1ccc(Cl)cc1N,outcome,[1],inactive
NC1CC1c1ccccc1 (stereo unspecified),Potency,[2],inactive
same,Potency,[3],10 µM (active)
same,Potency,[4],10 µM (active)
same,outcome,[5],inactive
same,Potency,[7],inactive
same,Potency,[8],inactive
same,Potency,[9],inactive
same,Potency,[10],inactive
same,Potency,[11],inactive
same,Potency,[12],inactive
same,Potency,[13],inactive
same,Potency,[19],inactive
same,outcome,[14],inactive
same,outcome,[17],inactive
CC1=NN=C(c2ccc(N)cc2)c2cc3c(cc2C1)OCO3,Potency,[2],inactive
same,Potency,[3],8.91 µM (active)
same,outcome,[16],inactive
same,outcome,[5],inactive
same,Potency,[6],inactive
same,Potency,[7],inactive
same,Potency,[8],inactive
same,Potency,[9],inactive
same,Potency,[10],inactive
same,Potency,[11],inactive
same,Potency,[12],inactive
same,Potency,[13],inactive
same,outcome,[14],inactive
same,outcome,[17],inactive
NC1CCc2cc(O)c(O)cc2C1 (stereo unspecified),Potency,[18],inactive
same,Potency,[2],inactive
same,Potency,[3],14.1 µM (active)
same,outcome,[20],inactive
same,outcome,[16],inactive
same,outcome,[5],inactive
same,Potency,[7],inactive
same,Potency,[8],inactive
same,Potency,[9],inactive
same,Potency,[10],inactive
same,Potency,[11],inactive
same,Potency,[12],inactive
same,outcome,[14],inactive
same,outcome,[17],inactive
CC(C)NC(C)Cc1ccc(I)cc1 (stereo unspecified),Potency,[3],7.08 µM (active)
same,outcome,[16],inactive
same,outcome,[5],inactive
same,Potency,[6],inactive
same,Potency,[7],inactive
same,Potency,[8],inactive
same,Potency,[9],inactive
same,Potency,[10],inactive
same,Potency,[11],inactive
same,Potency,[12],inactive
same,Potency,[13],inactive
same,outcome,[14],inactive
same,outcome,[17],inactive
CN1C2CCC1CC(OC(=O)c1cc(Cl)cc(Cl)c1)C2 (stereo unspecified),Potency,[18],10 µM (active)
same,Potency,[2],inactive
same,Potency,[3],8.91 µM (active)
same,outcome,[16],inactive
same,outcome,[5],inactive
same,Potency,[6],inactive
same,Potency,[7],inactive
same,Potency,[8],inactive
same,Potency,[9],inactive
same,Potency,[11],inactive
same,Potency,[13],inactive
same,outcome,[14],inactive

# Source: PubChem BioAssay (NCATS)
